About 1,300 (0.68%) of roughly 190,000 compounds were called active. Cut-off read from the data, not from the text of the source: active = inhibition above about 50%; inactive = the rest. The full list was thinned out, with actives kept by preference.
Target: Mannose-6-phosphate isomerase (Homo sapiens) (UniProt P34949)
Assay: MPI inhibition at elevated mannose 6-phosphate – biochemical, fluorescence intensity, high mannose 6-phosphate, primary screen (AID 1220)
Conditions: recombinant PMI enzyme, coupled fluorescence intensity; at 20 µM; hits give high values

Sequence of Mannose-6-phosphate isomerase (Homo sapiens) (P34949 whole entry, looked up): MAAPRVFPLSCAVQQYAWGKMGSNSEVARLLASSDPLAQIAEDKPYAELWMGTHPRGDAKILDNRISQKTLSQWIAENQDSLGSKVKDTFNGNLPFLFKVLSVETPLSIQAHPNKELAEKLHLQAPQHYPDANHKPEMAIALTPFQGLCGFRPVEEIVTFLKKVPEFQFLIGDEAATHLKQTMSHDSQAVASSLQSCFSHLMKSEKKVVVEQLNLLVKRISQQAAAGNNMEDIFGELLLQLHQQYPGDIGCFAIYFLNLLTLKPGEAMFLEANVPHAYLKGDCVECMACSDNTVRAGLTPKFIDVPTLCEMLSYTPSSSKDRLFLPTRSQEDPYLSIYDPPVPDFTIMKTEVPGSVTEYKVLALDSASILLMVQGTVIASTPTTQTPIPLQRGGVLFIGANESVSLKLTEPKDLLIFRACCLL

inhibition, inactive:
COc1cc(OC)cc(-c2nc(-c3cccs3)no2)c1 10.1%
CN(C)S(=O)(=O)c1ccc(Cl)c(NC(=O)CSc2nc3ccccc3c(=O)n2CCCN2CCOCC2)c1 4.7%
COc1ccc(C2CC2/C(=N/OC(=O)c2cccs2)c2ccccc2)cc1 (stereo unspecified) 4.3%
CCOC(=O)c1nn(-c2ccc(OC)cc2)c(=O)c2c(N)scc12 27.4%
Cc1cccc(NCc2ccccc2O)c1C 25.8%
CC(C)OCCCNc1ncc2c(n1)CC(c1ccc(N(C)C)cc1)CC2=O (stereo unspecified) 22.7%
Cc1c(Nc2cc(N3CCOCC3)c3nonc3c2[N+](=O)[O-])c(=O)n(-c2ccccc2)n1C 27.1%
N#CCCn1c2ccccc2c2nc3ccccc3nc21 -21.1%
Cc1ccc(NC(=S)Nc2ccc(S(=O)(=O)N3CCOCC3)cc2)cc1S(=O)(=O)N1CCOCC1 -1.2%
O=c1n(-c2ccc(Br)cc2)cnn1-c1ncccc1[N+](=O)[O-] -0.4%
O=C(COc1ccccc1)N(Cc1cc2ccccc2[nH]c1=O)CC1CCCO1 (stereo unspecified) 0.7%
O=C1N/C(=C/c2ccc(N3CCOCC3)o2)C(=O)N1c1cccc(Cl)c1 15.3%
O=C(N/N=C/c1ccc(-c2cccc([N+](=O)[O-])c2)o1)[C@H]1C[C@@H]1c1ccccc1 8.6%
COc1cc(/C=C(\C#N)c2nc3ccccc3s2)ccc1OCC(=O)Nc1ccccc1 -0.3%
COc1ccc(/C(C)=N\NS(=O)(=O)c2ccccc2)cc1OC 4.4%
Cc1ccccc1-n1c(SC/C(O)=C(\C#N)c2nc3ccccc3[nH]2)nnc1-c1ccncc1 20.6%
CC1=C(C)CC(C(=O)N2CCN(Cc3ccccc3)CC2)C(C(=O)O)C1 (stereo unspecified) 9.2%
COc1cc(/C=C(/C#N)c2nc3ccccc3[nH]2)ccc1Oc1ncccc1[N+](=O)[O-] 11.5%
Cc1cc2cc(NC(=O)c3ccco3)ccc2[nH]1 10.8%
CCCC(=O)c1ccc(N2CCN(C(=O)c3ccc(Br)cc3)CC2)c(F)c1 -2.3%
CC(=O)c1ccc(N2CCN(CC(=O)N(CC(C)C)c3c(N)n(CC(C)C)c(=O)[nH]c3=O)CC2)cc1 -0.1%
COC(=O)COc1ccc(/C=C2/NC(=O)N(CC(=O)OC)C2=O)cc1 1.1%
COc1ccc(C(=O)C[n+]2cn(C(F)F)c3ccccc32)c(F)c1 -11.8%
Cc1nc2ccc(NC(=O)NCCO)cc2s1 3.3%
Cc1cc(C)c(S(=O)(=O)Nc2cc(SCC(=O)O)c(O)c3ccccc23)cc1C 21.6%
CCOc1ccc(C(=O)N[C@H](C(=O)Nc2ccc(OC)c(S(=O)(=O)N3CCOCC3)c2)C(C)C)cc1 10.3%
CCc1ccccc1N1CSC2=C(C#N)C(c3cc(OC)c(OC)cc3OC)CC(=O)N2C1 (stereo unspecified) 9%
Cc1csc(/C(C#N)=N/O)n1 8.3%
CCN=c1sc(C(=O)OC)cc(=O)n1CC 3.7%
CC(=O)NC(Cc1cc(C)ccc1C)C(=O)N1CCN(C(=O)c2ccccc2Br)CC1 (stereo unspecified) -3.4%
Cc1ccc(N=Cc2c(O)[nH]c3ccccc23)c([N+](=O)[O-])c1 -4.1%
CNC(=S)N1N=C(c2ccccc2)CC1c1ccccc1Cl (stereo unspecified) 1%
Cc1ccc2cc(C=O)c(Cl)nc2c1 39.8%
CCN(C(=O)CSc1nnc(-c2ccncc2)n1-c1ccccc1)C1CCS(=O)(=O)C1 (stereo unspecified) -2.5%
CCN(CC)C(=O)CSc1nc(O)c(Cc2ccccc2)c(=O)n1-c1ccccc1 -5.3%
COc1ccc(CCN(C)CCCN2CC(c3ccccc3)CC2=O)cc1OC (stereo unspecified) -9.7%
CCOc1cc(C2C(C#N)=C(N)Oc3n[nH]c(-c4ccncc4)c32)cc([N+](=O)[O-])c1O (stereo unspecified) 24.5%
CNc1cccc2c1C(=O)c1ccccc1C2=O 24.4%
COC(=O)c1ccc(CC(=O)c2ccc(O)cc2O)o1 -59.1%
COc1ccc(C2C(C#N)=C(N)N(c3ncn[nH]3)C3=C2C(=O)CCC3)cc1 (stereo unspecified) 43.2%
Cc1ccc2[nH]c3c(c2c1)CCNC3=O -5.2%
COc1ccc2c(C)cc(=O)[nH]c2c1 -3%
COc1cc2c(=O)c(-c3ccc(O)cc3)coc2cc1OC1OC(CO)C(O)C(O)C1O (stereo unspecified) 12.9%
OC(COCc1ccc(Cl)cc1)CN1CCN(CC(O)COCc2ccc(Cl)cc2)CC1 (stereo unspecified) -11.7%
O=C(CCN1C(=O)C2C3C=CC(C4CC34)C2C1=O)Oc1ccccc1 (stereo unspecified) -3.5%
COC(=O)C1Sc2[nH]c(=O)sc2C(c2ccc(Cl)cc2)C1C(=O)OC (stereo unspecified) 34.7%
CC(C)(C)c1ccc(C(=O)NNc2cc(N3CCOCC3)nc(N3CCOCC3)n2)cc1 48.8%
O=C1CNC(=O)/C1=C\c1ccc(O)cc1 -3.7%
COC(=O)C1CCN(Cc2ccc(OCCCN3CCN(c4ccc([N+](=O)[O-])cc4)CC3)cc2)CC1 14%
CC(NC(=O)Cc1ccccc1[N+](=O)[O-])c1ccccc1 (stereo unspecified) 7.4%

inhibition, active:
CCC(=O)NC(c1ccccc1OC)c1ccc2cccnc2c1O (stereo unspecified) 50.2%
COc1ccc(C(=O)/C=C/c2ccc(OC)c(O)c2)c(F)c1 62.5%
NC(=O)C1=C[C@@H](c2ccccc2)C[C@@H](OCc2ccc(CO)cc2)O1 66%
COc1cc(CN2CCNC(=O)C2CC(=O)N2CCCCO2)cc(OC)c1 (stereo unspecified) 52%
CN(C)N1C(N)=C(C#N)C(c2cccnc2)C2=C1CCCC2=O (stereo unspecified) 57.9%
CCN1CCc2c(C#N)c(N3CCOCC3)nc(NCCO)c2C1 57.2%
c1cc2c3c(cccc3c1)C(N1CCCCC1)=N2 58.7%
O=c1[nH]ccc2c([N+](=O)[O-])cccc12 55.2%
O=C(O)Cc1c[nH]c2cccc(O)c12 51.5%
CNc1nc2[nH]c(=O)c3c(c2s1)OC(N)=C(C#N)C3c1cccc(F)c1 (stereo unspecified) 54.7%
Nc1cc2c(cc1[N+](=O)[O-])OCO2 52.9%

Reference: PubChem BioAssay AID1220 (Sanford-Burnham Center for Chemical Genomics, 2008)
